Assay [1] concerns the target D(1A) dopamine receptor (Homo sapiens) (UniProt P21728). The experiment in a line: NVS_GPCR_hDRD1: NovaScreen (NVS) G Protein-Coupled Receptor Assay for human Dopamine Receptor D1 (DRD1) (AID 2283269). The gist of the method:
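Cell-free competition with radioligand, filter-trapped and scintillation-counted 1 h post-dose, using HEK293-derived human D1 preparation. Duplicate single-point testing at 25 uM first, then concentration series for actives; DMSO served as baseline, loss-of-signal scored.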

The target in assay [2] is human Neurokinin, NK2 Receptor, TACR2 (gene 6865) (UniProt P21452). The experiment in a line: NVS_GPCR_hNK2: NovaScreen (NVS) G Protein-Coupled Receptor Assay for human Neurokinin, NK2 Receptor (AID 2283278).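 Further: actives reduce bound radioligand signal relative to DMSO baseline.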 The procedure, abridged:
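Cell-free radioligand binding using receptor protein extracted from CHO cells; readings taken 4 hours after chemical dosing by filter-based scintillation counting. Primary screen ran single concentration (25 uM) in duplicate; actives followed up in concentration series, loss-of-signal versus DMSO baseline.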

In assay [3] the target is human Thromboxane A2 Receptor (TXA2), TBXA2R (gene 6915) (UniProt P21731). Description: NVS_GPCR_hTXA2: NovaScreen (NVS) G Protein-Coupled Receptor Assay for human Thromboxane A2 Receptor (TXA2) (AID 2283282).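 Further: actives reduce bound radioligand signal relative to DMSO baseline.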 The gist of the method: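 Human platelet-derived receptor preparation incubated with test chemical and radiolabelled ligand for 1 hour, cell-free. Bound label was separated by filtration and counted; displacement relative to DMSO controls gave activity, screened at 25 uM, then titrated.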
human Thromboxane A2 Receptor (TXA2), TBXA2R (gene 6915), sequence (P21731 whole entry, looked up): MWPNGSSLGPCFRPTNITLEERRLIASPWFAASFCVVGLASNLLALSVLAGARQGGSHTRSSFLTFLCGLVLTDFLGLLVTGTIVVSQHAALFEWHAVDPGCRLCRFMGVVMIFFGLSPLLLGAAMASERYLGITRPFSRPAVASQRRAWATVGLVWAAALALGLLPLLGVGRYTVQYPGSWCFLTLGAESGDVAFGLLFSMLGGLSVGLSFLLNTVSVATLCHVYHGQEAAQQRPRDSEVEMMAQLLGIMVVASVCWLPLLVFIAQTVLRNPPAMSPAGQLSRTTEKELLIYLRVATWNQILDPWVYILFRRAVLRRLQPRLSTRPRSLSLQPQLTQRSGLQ

The target in assay [4] is Muscarinic acetylcholine receptor M1 (Homo sapiens) (UniProt P11229). The experiment in a line: NVS_GPCR_hM1: NovaScreen (NVS) G Protein-Coupled Receptor Assay for human Muscarinic, M1 Receptor (AID 2283270). The gist of the method:
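Actives from a duplicate 25 uM single-point screen were retested in concentration series. Binding measured as displacement of a radioligand from CHO-derived receptor preparation, 1 h incubation, filtration and scintillation counting, analysed as signal loss against DMSO.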

Assay [5] has as its target human Orphanin, Opioid Related Nociceptin Receptor 1 (ORL1), OPRL1 (gene 4987) (UniProt P41146). The experiment in a line: NVS_GPCR_hORL1: NovaScreen (NVS) G Protein-Coupled Receptor Assay for human Orphanin, Opioid Related Nociceptin Receptor 1 (ORL1) (AID 2283283). The gist of the method: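 Cell-free binding using HEK293-derived receptor protein: radioligand displacement measured by filter scintillation 1 hour after dosing. Primary testing at 25 uM in duplicate, followed by singleton concentration series up to 50 uM; DMSO served as negative control.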

Assay [6] addresses human Purinergic Receptor P2Y, P2RY1 (gene 5028) (UniProt P47900). Description: NVS_GPCR_hPY2: NovaScreen (NVS) G Protein-Coupled Receptor Assay for human Purinergic Receptor P2Y (AID 2283281). The gist of the method: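 Filtration scintillation readout of radioligand displacement on U937 extract, measured 1 h post-dosing. Single 25 uM duplicate screen, then singleton concentration series to 50 uM for chemicals passing threshold; DMSO as baseline.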

Assay [7] has as its target Muscarinic acetylcholine receptor M2 (Homo sapiens) (UniProt P08172). Description: NVS_GPCR_hM2: NovaScreen (NVS) G Protein-Coupled Receptor Assay for human Muscarinic, M2 Receptor (AID 2283273). The gist of the method: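 Filter-based radiodetection read bound radioligand 1 h after dosing CHO-derived membrane protein. Single-concentration duplicates (25 uM) first, then concentration-response for actives; signal loss versus DMSO scored.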

For assay [8], the target named is human Adrenergic, Alpha 2c Receptor (Adra2C), ADRA2C (gene 152) (UniProt P18825). Description: NVS_GPCR_hAdra2C: NovaScreen (NVS) G Protein-Coupled Receptor Assay for human Adrenergic, Alpha 2c Receptor (Adra2C) (AID 2283259). The gist of the method:
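Screened first in duplicate at 25 uM, with actives then run as concentration series. Membranes from Sf9 cells were exposed for 1 h, and displacement of radioligand was counted after filtration, using DMSO as baseline.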

The target of assay [9] is human Adrenergic, Beta 3 Receptor (Adrb3), ADRB3 (gene 155) (UniProt P13945). Description: NVS_GPCR_hAdrb3: NovaScreen (NVS) G Protein-Coupled Receptor Assay for human Adrenergic, Beta 3 Receptor (Adrb3) (AID 2283262). The gist of the method:
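A cell-free filter binding assay read by scintillation counting, with displacement of a specific radioligand measured after 1 hour. The receptor source was SK-N-MC extracts (cells pretreated with isoproterenol and 8-bromo-cAMP). Compounds were first tested at 25 uM in duplicate and then in concentration series.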

Assay [10] deals with human Dopamine Receptor D2 (DRD2), DRD2 (gene 1813) (UniProt P14416). Description: NVS_GPCR_hDRD2s: NovaScreen (NVS) G Protein-Coupled Receptor Assay for human Dopamine Receptor D2 (DRD2) (AID 2283266). The gist of the method:
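Test compound (25 uM, duplicate in the primary screen; concentration series at follow-up) competed with radioligand for human DRD2 in CHO-derived membrane protein. Filter-based scintillation counting was done 1.5 hours after dosing, with loss of signal analysed against DMSO.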

For assay [11], the target named is human Muscarinic, M4 Receptor, CHRM4 (gene 1132) (UniProt P08173). Description: NVS_GPCR_hM4: NovaScreen (NVS) G Protein-Coupled Receptor Assay for human Muscarinic, M4 Receptor (AID 2283274). The procedure, abridged: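 Filter-based scintillation counting of radioligand bound to CHO-expressed human M4 preparations after 1 h; loss of signal fitted versus DMSO. Initial duplicate testing at 25 uM, concentration-response follow-up for actives.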

Assay [12] addresses Muscarinic acetylcholine receptor M5 (Homo sapiens) (UniProt P08912). The experiment in a line: NVS_GPCR_hM5: NovaScreen (NVS) G Protein-Coupled Receptor Assay for human Muscarinic, M5 Receptor (AID 2283275). The procedure, abridged: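 Chemicals passing a primary duplicate screen at 25 uM were run as singleton concentration series, maximum 50 uM. Displacement of a specific radioligand from CHO-extracted receptor was read by filter scintillation after 1 h, relative to DMSO.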

For assay [13], the target named is human Opioid Receptor Delta 1 (Opiate D1), OPRD1 (gene 4985) (UniProt P41143). The experiment in a line: NVS_GPCR_hOpiate_D1: NovaScreen (NVS) G Protein-Coupled Receptor Assay for human Opioid Receptor Delta 1 (Opiate D1) (AID 2283280). The procedure, abridged: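 Membrane preparations from CHO cells bearing the human receptor were incubated 1 h with test chemical, and bound radioligand was counted after filtration. Actives from 25 uM duplicate screening were retested in concentration-response.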
human Opioid Receptor Delta 1 (Opiate D1), OPRD1 (gene 4985), sequence (P41143 whole entry, looked up): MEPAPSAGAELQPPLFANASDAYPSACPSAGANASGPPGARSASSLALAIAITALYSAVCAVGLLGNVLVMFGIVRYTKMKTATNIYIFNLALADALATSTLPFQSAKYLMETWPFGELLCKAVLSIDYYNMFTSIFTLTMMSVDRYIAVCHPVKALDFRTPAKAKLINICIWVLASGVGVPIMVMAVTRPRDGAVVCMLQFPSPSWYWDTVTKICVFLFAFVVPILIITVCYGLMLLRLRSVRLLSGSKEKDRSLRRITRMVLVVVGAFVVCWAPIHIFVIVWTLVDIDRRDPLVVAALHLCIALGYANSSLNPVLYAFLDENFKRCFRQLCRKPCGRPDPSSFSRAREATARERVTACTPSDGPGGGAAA

Values joined by “and” are separate entries in the source; they are usually repeats but may differ in a detail not shown here. Equal values may be shown once. Results filed as inconclusive are left out. Where a structure was tested more than once in an assay, its records may differ in their call. Active and inactive are the calls of the source. How the source made its calls: active means hit-call score of the fitted dose curve at least 0.9, where 1 is the maximum; inconclusive means response in the unintended direction; inactive means score below 0.9.

human Neurokinin, NK2 Receptor, TACR2 (gene 6865), sequence (P21452 whole entry, looked up): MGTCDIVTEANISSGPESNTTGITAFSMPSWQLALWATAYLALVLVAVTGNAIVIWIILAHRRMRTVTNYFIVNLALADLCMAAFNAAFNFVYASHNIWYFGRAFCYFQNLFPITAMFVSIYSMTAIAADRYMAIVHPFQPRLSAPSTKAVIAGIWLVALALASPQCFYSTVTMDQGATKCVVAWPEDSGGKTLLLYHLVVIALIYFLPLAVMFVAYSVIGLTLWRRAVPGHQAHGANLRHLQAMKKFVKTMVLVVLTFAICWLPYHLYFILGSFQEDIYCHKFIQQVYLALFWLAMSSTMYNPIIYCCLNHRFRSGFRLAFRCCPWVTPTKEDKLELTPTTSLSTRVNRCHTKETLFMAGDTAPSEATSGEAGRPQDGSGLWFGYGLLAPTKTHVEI
Muscarinic acetylcholine receptor M2 (Homo sapiens), sequence (P08172 whole entry, looked up): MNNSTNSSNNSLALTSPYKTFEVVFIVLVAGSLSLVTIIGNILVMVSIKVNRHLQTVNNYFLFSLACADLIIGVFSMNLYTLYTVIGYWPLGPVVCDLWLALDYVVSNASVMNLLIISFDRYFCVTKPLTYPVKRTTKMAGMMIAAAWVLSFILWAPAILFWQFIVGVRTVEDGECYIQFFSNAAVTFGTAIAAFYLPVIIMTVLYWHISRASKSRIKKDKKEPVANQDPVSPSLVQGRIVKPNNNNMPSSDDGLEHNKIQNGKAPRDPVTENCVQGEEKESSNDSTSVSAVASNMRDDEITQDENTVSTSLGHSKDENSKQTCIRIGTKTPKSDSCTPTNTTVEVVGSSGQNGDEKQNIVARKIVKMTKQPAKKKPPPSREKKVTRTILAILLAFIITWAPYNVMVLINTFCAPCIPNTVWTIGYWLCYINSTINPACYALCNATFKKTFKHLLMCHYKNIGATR
D(1A) dopamine receptor (Homo sapiens), sequence (P21728 whole entry, looked up): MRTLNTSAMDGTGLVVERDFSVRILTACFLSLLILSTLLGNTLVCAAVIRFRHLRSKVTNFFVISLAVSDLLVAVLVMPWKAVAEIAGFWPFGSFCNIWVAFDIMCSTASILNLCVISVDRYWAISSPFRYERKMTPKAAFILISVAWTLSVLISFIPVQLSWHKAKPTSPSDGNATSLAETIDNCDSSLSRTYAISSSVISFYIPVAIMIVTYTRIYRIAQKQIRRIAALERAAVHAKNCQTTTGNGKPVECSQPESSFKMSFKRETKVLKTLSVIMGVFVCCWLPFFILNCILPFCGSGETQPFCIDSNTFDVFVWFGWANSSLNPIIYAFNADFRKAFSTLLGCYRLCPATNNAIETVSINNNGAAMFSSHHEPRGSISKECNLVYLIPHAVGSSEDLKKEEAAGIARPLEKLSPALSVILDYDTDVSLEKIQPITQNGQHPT
human Purinergic Receptor P2Y, P2RY1 (gene 5028), sequence (P47900 whole entry, looked up): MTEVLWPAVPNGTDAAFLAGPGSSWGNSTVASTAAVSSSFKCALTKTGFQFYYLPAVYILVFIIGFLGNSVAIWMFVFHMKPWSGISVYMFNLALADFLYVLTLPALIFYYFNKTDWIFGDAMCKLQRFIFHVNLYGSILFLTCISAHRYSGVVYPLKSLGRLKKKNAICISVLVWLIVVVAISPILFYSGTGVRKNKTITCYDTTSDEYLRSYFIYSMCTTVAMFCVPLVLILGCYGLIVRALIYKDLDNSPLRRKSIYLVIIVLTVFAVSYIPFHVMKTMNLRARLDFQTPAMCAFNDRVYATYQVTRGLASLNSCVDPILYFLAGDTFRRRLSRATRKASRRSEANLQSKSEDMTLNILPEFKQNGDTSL
Muscarinic acetylcholine receptor M5 (Homo sapiens), sequence (P08912 whole entry, looked up): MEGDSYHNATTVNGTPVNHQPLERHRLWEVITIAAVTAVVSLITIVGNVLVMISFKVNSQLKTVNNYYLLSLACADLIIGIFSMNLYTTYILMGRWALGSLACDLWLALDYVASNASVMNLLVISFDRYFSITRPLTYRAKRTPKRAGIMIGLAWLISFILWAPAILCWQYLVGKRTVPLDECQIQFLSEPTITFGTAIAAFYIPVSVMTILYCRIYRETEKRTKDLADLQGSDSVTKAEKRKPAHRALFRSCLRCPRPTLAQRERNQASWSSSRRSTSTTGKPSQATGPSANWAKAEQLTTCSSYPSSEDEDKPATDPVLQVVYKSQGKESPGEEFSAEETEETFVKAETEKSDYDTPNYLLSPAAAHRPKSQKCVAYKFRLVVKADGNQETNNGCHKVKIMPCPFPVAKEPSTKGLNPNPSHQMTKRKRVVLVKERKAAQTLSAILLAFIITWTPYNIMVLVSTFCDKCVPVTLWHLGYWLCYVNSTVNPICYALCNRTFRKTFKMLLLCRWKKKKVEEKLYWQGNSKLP
Muscarinic acetylcholine receptor M1 (Homo sapiens), sequence (P11229 whole entry, looked up): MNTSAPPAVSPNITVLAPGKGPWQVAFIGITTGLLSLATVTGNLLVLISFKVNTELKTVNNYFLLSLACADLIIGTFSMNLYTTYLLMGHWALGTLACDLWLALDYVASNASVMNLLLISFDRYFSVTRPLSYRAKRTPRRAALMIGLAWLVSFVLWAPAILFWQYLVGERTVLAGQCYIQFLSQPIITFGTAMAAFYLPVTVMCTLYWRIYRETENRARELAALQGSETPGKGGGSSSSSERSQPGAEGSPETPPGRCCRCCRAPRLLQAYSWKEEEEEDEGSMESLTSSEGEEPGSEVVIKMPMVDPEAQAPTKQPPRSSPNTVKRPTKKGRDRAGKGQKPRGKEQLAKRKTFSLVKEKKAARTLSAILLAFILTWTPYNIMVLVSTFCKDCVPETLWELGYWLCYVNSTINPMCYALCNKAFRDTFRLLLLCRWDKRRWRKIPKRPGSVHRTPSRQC
human Dopamine Receptor D2 (DRD2), DRD2 (gene 1813), sequence (P14416 whole entry, looked up): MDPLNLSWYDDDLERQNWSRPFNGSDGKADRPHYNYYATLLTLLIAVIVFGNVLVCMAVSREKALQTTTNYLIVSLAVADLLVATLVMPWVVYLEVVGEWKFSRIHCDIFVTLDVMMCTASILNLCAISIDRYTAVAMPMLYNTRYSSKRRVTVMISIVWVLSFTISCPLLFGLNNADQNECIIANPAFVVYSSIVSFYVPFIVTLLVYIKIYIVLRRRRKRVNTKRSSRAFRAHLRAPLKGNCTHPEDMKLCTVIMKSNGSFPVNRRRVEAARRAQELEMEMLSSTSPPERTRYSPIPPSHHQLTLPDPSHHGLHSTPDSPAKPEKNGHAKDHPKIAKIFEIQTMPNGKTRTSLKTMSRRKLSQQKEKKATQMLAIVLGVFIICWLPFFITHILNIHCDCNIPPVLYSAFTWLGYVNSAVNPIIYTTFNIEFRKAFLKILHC
human Adrenergic, Alpha 2c Receptor (Adra2C), ADRA2C (gene 152), sequence (P18825 whole entry, looked up): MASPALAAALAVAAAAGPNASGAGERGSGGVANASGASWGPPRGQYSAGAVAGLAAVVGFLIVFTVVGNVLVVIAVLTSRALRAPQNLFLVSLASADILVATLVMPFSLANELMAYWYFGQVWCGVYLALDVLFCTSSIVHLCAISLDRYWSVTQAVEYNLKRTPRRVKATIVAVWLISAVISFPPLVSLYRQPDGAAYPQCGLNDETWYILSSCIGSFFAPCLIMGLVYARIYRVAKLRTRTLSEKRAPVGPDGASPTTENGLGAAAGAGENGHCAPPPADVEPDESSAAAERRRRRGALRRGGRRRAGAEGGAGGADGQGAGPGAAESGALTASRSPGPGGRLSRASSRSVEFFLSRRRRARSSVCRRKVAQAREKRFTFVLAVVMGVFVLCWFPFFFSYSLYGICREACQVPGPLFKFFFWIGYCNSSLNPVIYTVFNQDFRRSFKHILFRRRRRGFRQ
human Orphanin, Opioid Related Nociceptin Receptor 1 (ORL1), OPRL1 (gene 4987), sequence (P41146 whole entry, looked up): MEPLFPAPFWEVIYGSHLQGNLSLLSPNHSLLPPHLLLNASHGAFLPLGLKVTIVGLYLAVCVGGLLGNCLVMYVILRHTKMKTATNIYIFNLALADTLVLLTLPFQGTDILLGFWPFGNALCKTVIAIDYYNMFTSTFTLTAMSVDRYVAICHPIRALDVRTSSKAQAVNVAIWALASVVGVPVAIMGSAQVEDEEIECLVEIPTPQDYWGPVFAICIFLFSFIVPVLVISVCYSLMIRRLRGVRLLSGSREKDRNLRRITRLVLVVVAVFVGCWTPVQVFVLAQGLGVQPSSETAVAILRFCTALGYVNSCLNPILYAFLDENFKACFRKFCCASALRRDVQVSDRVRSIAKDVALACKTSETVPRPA

In the case of `O=C1OC2(c3ccccc31)c1cc(I)c(O)c(I)c1Oc1c2cc(I)c(O)c1I`, the AC50 was 0.594 µM (active) in assay [1], 1.78 µM (active) in assay [2] and 1.24 µM (active) in assay [3].
With `NC(=NCCCCCCN=C(N)/N=C(\N)Nc1ccc(Cl)cc1)/N=C(\N)Nc1ccc(Cl)cc1`, the AC50 in assay [1] is 0.618 µM (active); in assay [4], 3.15 µM (active); in [2] it was 2.18 µM (active); in [5], 4.71 µM (active).
For the molecule `CC(O)COc1ccccc1` (stereo not drawn), in [3], the outcome was inactive.
On to `CC=O`, for which the molecule was called inactive in assay [1] and in [3].
Regarding `CCCCC=O`, in assay [6], the molecule was classed as inactive.
`C=Cc1ccc(O)c(OC)c1`: the call in assay [3] was inactive.
For `O=C1c2ccc(O)c(O)c2C(=O)c2c(O)ccc(O)c21`, the outcome in assay [1] was inactive.
Take `CN(C)c1ccc(C(=C2C=CC(=[N+](C)C)C=C2)c2ccccc2)cc1`: the AC50 in [1] is 2.97 µM (active) and 3.18 µM (active); in assay [7], 4.03 µM (active) and 2.32 µM (active); in [2], 5.94 µM (active) and 1.63 µM (active); in [3], 12.5 µM (active). For the same molecule, the molecule was called inactive in assay [3].
`OCC(CO)(CBr)CBr`: in assay [3], the call was inactive.
Turning to `CN(Cc1cnc2nc(N)nc(N)c2n1)c1ccc(C(=O)N[C@@H](CCC(=O)O)C(=O)O)cc1`, the molecule was classed as inactive in assay [8], in assay [9], in assay [11] and in assay [12]. In addition, the AC50 in assay [10] was 22 µM (active); in assay [1], 25 µM (active); in [2] it was 2.6 µM (active); in assay [13], 25 µM (active).
With `CCCCCCCC(OC)OC`, the AC50 in [3] is 0.0748 µM (active).
As for `CCc1cccc(CC)c1NC(=O)C(=O)O`, in assay [1], the molecule was called inactive.
With `CCCCCCCCCCCCCCCCCC[N+](C)(C)Cc1ccccc1`, the AC50 in assay [1] is 2.22 µM (active); in assay [7], 314 nM (active); in assay [2] it was 2.55 µM (active).
As for `CCOC(=O)CN[C@@H](C(=O)N1CC[C@H]1C(=O)NCc1ccc(/C(N)=N/O)cc1)C1CCCCC1`, in assay [1], the call was inactive.
Turning to `CC[N+](CC)(CC)Cc1ccccc1`, the AC50 in assay [7] is 21500 nM (active).
As to `COc1cc(OC)nc(NC(=O)NS(=O)(=O)Nc2ccccc2C(=O)N(C)C)n1`, the molecule was called inactive in assay [1].
For the molecule `Clc1ccc(Nc2nnc(Cc3ccncc3)c3ccccc23)cc1`, the AC50 in [1] is 16 µM (active); in assay [2], 3.61 µM (active); in assay [3], 0.417 µM (active).

In general, AC50 refers to the midpoint of the concentration-response curve, whichever way the signal moves.

Source of the values: PubChem BioAssay (EPA / NIEHS).
